Compound activity: PubChem BioAssay, Broad Institute
C diff HTS: C. difficile growth inhibitors, primary screen, HTS; Clostridium difficile clinical isolate growth, OD600, 24 h; stronger effect = lower value; growth activity, negative = inhibition, % at 16 µg/mL (by protocol); 86,000 compounds, 0.25% hits;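 active = mean growth activity at or below -80% and every replicate also at or below -80%; inconclusive = mean at or below -80% but some replicate above -80%; inactive = mean growth activity above -80%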;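 note: 0% = DMSO wells and -100% = levofloxacin 16 µg/mL wells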
T cruzi growth-1: T. cruzi intracellular proliferation inhibitors, primary screen, cell-based, beta-gal Tulahuen parasites, NIH3T3 host, luminescence | inhibition, % at 8.34 µM | 77,000 compounds, 5.9% hits | T. cruzi beta-gal in NIH3T3, GalScreen luminescence, 90 h;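 active = mean inhibition above about 93%, with at least 55% of replicates each passing it, limit read from the data, passing the limit was not always enough; inconclusive = only one of those two conditions holds; inactive = neither condition holds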
Pf Dd2 growth: P. falciparum Dd2 growth inhibitors, primary screen, SYBR Green fluorescence, single dose replicates. 72 h; stronger effect = lower value. 94,000 compounds, 2.3% hits. activity change, % at 10 µM. AID 1159554, 2015; in the data active = activity change below about -80%; inconclusive = no clear call, values can overlap the other calls
T cruzi growth-2: T. cruzi intracellular proliferation inhibitors, confirmation, cell-based, NIH3T3 host, beta-gal parasite, luminescence, cherry-pick; AID 651739, 2012; inhibition, % at 8.35 µM; T. cruzi beta-gal in NIH3T3, GalScreen luminescence, 90 h; 5,600 compounds, 72% hits; shares compounds with T cruzi growth-1;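 active = mean replicate inhibition above about 95% and at least 55% of replicates individually reaching it, limit read from the data; inconclusive = only one of the two criteria is met; inactive = neither criterion is met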
T cruzi growth-3: inhibitors of intracellular T. cruzi replication, confirmation, NIH3T3 host cells, beta-gal parasites, cherry-pick, set 2; shares compounds with T cruzi growth-1; inhibition, % at 2.09 µM; T. cruzi beta-gal in NIH3T3, GalScreen luminescence, 90 h; 5,600 compounds, 21% hits; AID 651740, 2012;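 active = mean inhibition above about 95%, with at least 55% of replicates also reaching it, limit read from the data; inconclusive = meets just one of the two conditions; inactive = meets neither condition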;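 note: plate controls were neutral control median for no effect and positive control median for full effect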
3T3 cytotox: cytotoxicity in mouse NIH/3T3 fibroblasts, confirmation, cytotoxicity control for T. cruzi proliferation inhibitor project, cell-based, cherry-pick, single point; shares compounds with T cruzi growth-1; NIH/3T3 viability, CellTiter-Glo ATP luminescence, 90 h; 5,600 compounds, 14% hits; AID 651742, 2012; cytotoxicity (signal decrease), % at 8.35 µM;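 active = mean signal decrease across replicates above about 35% based on untreated-well scatter, with enough replicates individually passing, limit read from the data; inconclusive = no rule stated though some were filed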;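 note: 0% = median of neutral control wells and 100% = median of positive control wells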
NIH3T3 tox 2: NIH/3T3 fibroblast cytotoxicity, confirmation, cytotoxicity control, cell-based, cherry-pick, single point, set 2 | shares compounds with T cruzi growth-1 | NIH/3T3 viability, CellTiter-Glo ATP luminescence, 90 h | inhibition, % at 24.9 µM | 5,600 compounds, 56% hits;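 active = mean loss of cell viability signal at or above a set limit, and enough replicates individually reaching it; inconclusive = meets only the mean limit or only the replicate share; inactive = meets neither condition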;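 note: 0% = median of neutral control wells and 100% = median of positive control wells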
Active calls of the source: *; ? = inconclusive; · = not tested or not shown. This is a sample that favours compounds with a hit; in the whole collection about 6.8% have one here.

SMILES | C diff HTS | T cruzi growth-1 | Pf Dd2 growth | T cruzi growth-2 | T cruzi growth-3 | 3T3 cytotox | NIH3T3 tox 2
C[C@@H]1CN([C@@H](C)CO)C(=O)c2cc(NC(=O)NC3CCCCC3)ccc2O[C@@H](C)CCCCO[C@H]1CN(C)S(=O)(=O)c1ccc(F)cc1 | 12.6 | ? | -54.6 | 48.5 | 7.7 | 6.3 | 3.8
C[C@@H]1CN([C@@H](C)CO)C(=O)c2cc(/C=C/c3ccccc3)cnc2O[C@@H]1CN(C)S(=O)(=O)c1cn(C)cn1 | -0.9 | 55.3 | -14.9 | · | · | · | ·
COc1ccc(CN2C[C@@H](C)[C@H](OC)CN(C)C(=O)c3cc(NC(=O)c4nc5ccccc5s4)ccc3OC[C@@H]2C)cc1 | · | · | -70.9 | · | · | · | ·
COc1ccc(S(=O)(=O)N2CC[C@@H]3[C@H]2c2cc(-c4ccccc4F)ccc2N[C@@H]3CO)cc1 | -6.9 | 59.9 | -4.4 | · | · | · | ·
C[C@@H]1CN([C@H](C)CO)S(=O)(=O)c2ccc(-c3cccc(F)c3)cc2O[C@@H]1CN(C)S(=O)(=O)c1ccccc1 | -1.1 | 114.5* | -33.4 | 97.4* | 84.2 | 26.3 | 54.0*
C[C@H]1CN([C@@H](C)CO)S(=O)(=O)c2ccc(C3=CCCCC3)cc2O[C@H]1CN(C)Cc1ccncc1 | 8.2 | 113.6* | -68.5 | 93.7 | 89.0 | 51.0* | 65.9*
C[C@H](CO)N1C[C@H](C)[C@H](CN(C)Cc2ccc(C(F)(F)F)cc2)OCCCC[C@H](C)Oc2ccc(NC(=O)Nc3ccccc3)cc2C1=O | 3.3 | 66.4 | 35.5 | · | · | · | ·
O=C(C[C@@H]1CC[C@@H]2[C@H](COC[C@@H](O)CN2Cc2cccc(C(F)(F)F)c2)O1)NCc1ccccc1 | · | 33.7 | 7.3 | · | · | · | ·
CCC(=O)N(C)C[C@@H]1Oc2cc(C#CCC3CCCC3)ccc2S(=O)(=O)N([C@@H](C)CO)C[C@H]1C | -12.3 | 128.8* | -55.9 | 108.8* | 77.0 | 8.9 | 104.1*
C[C@@H]1CN([C@H](C)CO)S(=O)(=O)c2ccc(C#Cc3ccccn3)cc2O[C@@H]1CN(C)Cc1ccccc1 | -1.4 | 100.8* | -19.8 | 73.4 | 52.6 | 4.1 | 98.5*
C[C@H]1CN([C@@H](C)CO)C(=O)c2ccccc2-c2ccccc2CO[C@H]1CN(C)S(=O)(=O)c1ccc(C(F)(F)F)cc1 | 3.1 | 107.7* | -81.1* | 105.3* | 55.0 | 14.1 | 5.1
C[C@H](O)C#Cc1ccc2c(c1)O[C@@H](CN(C)Cc1ccccn1)[C@H](C)CN([C@@H](C)CO)S2(=O)=O | 7.8 | 5.2 | -19.4 | · | · | · | ·
C[C@@H](O)C#Cc1ccc([C@H]2[C@H]3CN(C(=O)c4ccncc4)CCCCN3[C@H]2CO)cc1 | -7.4 | ? | -5.0 | ? | -7.0 | 6.9 | 12.6
C[C@H](CO)N1C[C@H](C)[C@H](CN(C)Cc2ccc(C(F)(F)F)cc2)Oc2ccc(NC(=O)Cc3cn(C)c4ccccc34)cc2CC1=O | 4.5 | 100.7* | -33.7 | 106.8* | 19.0 | 19.7 | ?
COc1ccc(S(=O)(=O)Nc2ccc3c(c2)C(=O)N([C@H](C)CO)C[C@@H](C)[C@H](CN(C)C(=O)Nc2ccc(C(F)(F)F)cc2)OCCCC[C@H](C)O3)cc1 | 13.5 | 40.1 | -68.0 | · | · | · | ·
CC(C)C#Cc1cnc2c(c1)C(=O)N([C@H](C)CO)C[C@H](C)[C@H](CN(C)C(=O)Nc1ccc(F)cc1)O2 | 14.5 | 116.3* | -17.5 | -51.4 | 27.9 | 15.2 | 86.4*
C[C@@H]1CN([C@@H](C)CO)C(=O)Cc2cc(NC(=O)C3CCCCC3)ccc2O[C@@H]1CN(C)S(=O)(=O)c1ccc(F)cc1 | 3.0 | · | -10.9 | · | · | · | ·
C[C@@H]1CN([C@@H](C)CO)C(=O)c2cc(NC(=O)Nc3cccc4ccccc34)ccc2O[C@@H](C)CCCCO[C@@H]1CN(C)Cc1ccc(C(F)(F)F)cc1 | 2.7 | ? | -87.7* | 106.6* | 110.8* | 2.4 | 20.0
C[C@@H]1CN([C@H](C)CO)S(=O)(=O)c2ccc(C#CCN(C)C)cc2O[C@@H]1CN(C)Cc1ccncc1 | -1.9 | 24.6 | 5.8 | · | · | · | ·
C[C@@H]1CN([C@H](C)CO)C(=O)c2cc(NC(=O)c3ccncc3)ccc2O[C@@H](C)CCCCO[C@@H]1CN(C)S(=O)(=O)c1ccc(F)cc1 | 1.4 | 45.1 | -19.2 | · | · | · | ·
CC(C)C#Cc1ccc2c(c1)O[C@H](CN(C)Cc1ccccn1)[C@H](C)CN([C@@H](C)CO)S2(=O)=O | 25.9 | 74.4 | -74.2 | · | · | · | ·
Cc1noc(C)c1NC(=O)Nc1ccc2c(c1)C(=O)N([C@H](C)CO)C[C@H](C)[C@@H](CN(C)C(=O)Nc1ccc3c(c1)OCO3)OCCCC[C@H](C)O2 | -2.5 | -16.0 | 23.6 | · | · | · | ·
C[C@H]1CN([C@@H](C)CO)C(=O)c2cc(C#CCN(C)C)cnc2O[C@H]1CN(C)Cc1ccc(-c2ccccc2)cc1 | 16.3 | 78.7 | · | · | · | · | ·
CC(C)NC(=O)N(C)C[C@H]1Oc2ncc(C#CC3CC3)cc2C(=O)N([C@H](C)CO)C[C@H]1C | -2.1 | · | -27.4 | · | · | · | ·
CCC(=O)N1CC(=O)N2[C@@H](CO)[C@H](c3ccc(-c4ccc(C#N)cc4)cc3)[C@@H]2C1 | -5.8 | · | -18.0 | · | · | · | ·
SMILES | C diff HTS | T cruzi growth-1 | Pf Dd2 growth | T cruzi growth-2 | T cruzi growth-3 | 3T3 cytotox | NIH3T3 tox 2
O=C(C[C@H]1CC[C@H]2[C@@H](COC[C@@H](O)CN2C(=O)Nc2ccc(Cl)cc2)O1)N1CCCCC1 | · | 4.1 | 4.0 | · | · | · | ·
C[C@H](CO)N1C[C@H](C)[C@@H](CN(C)C)OCCCC[C@H](C)Oc2ccc(NC(=O)Nc3ccc(C(F)(F)F)cc3)cc2C1=O | 6.3 | 35.7 | 37.0 | · | · | · | ·
Cc1noc(C)c1NC(=O)N(C)C[C@@H]1Oc2c(NS(=O)(=O)c3c(C)noc3C)cccc2C(=O)N([C@H](C)CO)C[C@@H]1C | 6.1 | 101.6* | 24.9 | 101.8* | 10.1 | 12.7 | -3.3
Cc1ccccc1S(=O)(=O)N1CC[C@H]2[C@H](CO)Nc3ccc(-c4ccccc4F)cc3[C@H]21 | 2.8 | 108.8* | -7.2 | 98.5* | 31.0 | 43.3* | 103.4*
O=C(Nc1cc(F)ccc1F)N1CCCCN2[C@H](CO)[C@H](c3ccc(-c4ccccc4)cc3)[C@@H]2C1 | -3.2 | 20.3 | -0.3 | · | · | · | ·
O=C(C[C@@H]1C=C[C@@H](NC(=O)CN2CCOCC2)[C@@H](CO)O1)NC1CCCCC1 | 4.3 | -25.5 | 16.3 | · | · | · | ·
C[C@H](CO)N1C[C@H](C)[C@H](CN(C)C)Oc2ccc(NS(C)(=O)=O)cc2CC1=O | 1.7 | 33.8 | 3.7 | · | · | · | ·
OC[C@H]1[C@@H](c2ccc(-c3ccc(F)cc3)cc2)[C@@H]2CN(CCC(F)(F)F)CCCCN12 | 25.0 | 94.3 | -78.8 | · | · | · | ·
O=C(C1CCC1)N1C[C@@H]2N[C@H](C1)C2c1ccc(-c2ccncc2)cc1 (some centres undefined) | -9.1 | · | -67.4 | · | · | · | ·
O=C(C[C@H]1CC[C@H]2[C@@H](COC[C@H](O)CN2Cc2nccs2)O1)NCc1ccccc1 | · | -15.8 | -7.9 | · | · | · | ·
Cc1noc(C)c1NC(=O)Nc1ccc2c(c1)CC(=O)N([C@@H](C)CO)C[C@@H](C)[C@@H](CN(C)Cc1ccccc1)O2 | 0.4 | 11.4 | -5.7 | · | · | · | ·
